From PubChem BioAssay
The source made the active and inactive calls.

Tests used:
[1] = test system: Plasmodium falciparum Sir2 (PF13_0152, Sir2A); experiment: pfSir2 binders on small-molecule microarrays, primary screen, biochemical, small-molecule microarray, 635 nm fluorescence (AID 1098); conditions: small-molecule microarray binding, fluorescence 635 nm; higher = more signal;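 also: score merges spot fluorescence intensity with its signal-to-noise ratio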
[2] = small-molecule microarray binders of probe aDKK1, primary screen, biochemical, biotinylated probe, 635/667 nm fluorescence (AID 1099); conditions: higher = more signal;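 also: score merges 667nm spot fluorescence with signal to noise across triplicate slides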
[3] = small-molecule microarray binders of probe aCHRDL2, primary screen, biochemical, biotinylated probe, 635/667 nm fluorescence (AID 1100); conditions: higher = more signal
[4] = splicing luciferase reporter signal modulators, primary screen, spliceosome inhibition project, cell-based, HEK293, splice +/- reporter (AID 1101); conditions: luminescence, 24 h, higher = more signal, called active from +8 up or from −8 down;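 also: HEK293 cells carrying a splicing-competent luciferase reporter gene; test concentration not given here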
[5] = biological target: Fibroblast growth factor 10 (Homo sapiens) (UniProt O15520); experiment: FGF10 binders on small-molecule microarrays, primary screen, biochemical, small-molecule microarray, 635 nm fluorescence (AID 1102); conditions: FGF10 binding, fluorescence 635 nm, higher = more signal
Sequence of Fibroblast growth factor 10 (Homo sapiens) (O15520 whole entry, looked up): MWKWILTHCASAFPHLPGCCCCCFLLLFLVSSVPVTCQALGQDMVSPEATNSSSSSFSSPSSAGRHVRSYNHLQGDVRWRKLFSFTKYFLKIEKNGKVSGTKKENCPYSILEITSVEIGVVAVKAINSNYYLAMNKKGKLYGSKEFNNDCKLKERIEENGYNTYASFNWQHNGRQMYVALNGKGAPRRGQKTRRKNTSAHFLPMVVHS

[6] = test system: glycogen synthase kinase-3 (GSK3A per assay name; protocol says GSK3B); experiment: GSK3 binders on small-molecule microarrays, primary screen, biochemical, small-molecule microarray, 635 nm fluorescence, GSK3A (AID 1103); conditions: small-molecule microarray binding, fluorescence 635 nm; higher = more signal; also: the record names both GSK3A and GSK3B
[7] = biological target: Epidermal growth factor receptor (Homo sapiens) (UniProt P00533); experiment: EGFR binders on small-molecule microarrays, primary screen, biochemical, small-molecule microarray, 635 nm fluorescence (AID 1104); conditions: EGFR binding, higher = more signal;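 also: score merges 667 nm emission intensity with spot signal to noise over triplicate slides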
Sequence of Epidermal growth factor receptor (Homo sapiens) (P00533 whole entry, looked up): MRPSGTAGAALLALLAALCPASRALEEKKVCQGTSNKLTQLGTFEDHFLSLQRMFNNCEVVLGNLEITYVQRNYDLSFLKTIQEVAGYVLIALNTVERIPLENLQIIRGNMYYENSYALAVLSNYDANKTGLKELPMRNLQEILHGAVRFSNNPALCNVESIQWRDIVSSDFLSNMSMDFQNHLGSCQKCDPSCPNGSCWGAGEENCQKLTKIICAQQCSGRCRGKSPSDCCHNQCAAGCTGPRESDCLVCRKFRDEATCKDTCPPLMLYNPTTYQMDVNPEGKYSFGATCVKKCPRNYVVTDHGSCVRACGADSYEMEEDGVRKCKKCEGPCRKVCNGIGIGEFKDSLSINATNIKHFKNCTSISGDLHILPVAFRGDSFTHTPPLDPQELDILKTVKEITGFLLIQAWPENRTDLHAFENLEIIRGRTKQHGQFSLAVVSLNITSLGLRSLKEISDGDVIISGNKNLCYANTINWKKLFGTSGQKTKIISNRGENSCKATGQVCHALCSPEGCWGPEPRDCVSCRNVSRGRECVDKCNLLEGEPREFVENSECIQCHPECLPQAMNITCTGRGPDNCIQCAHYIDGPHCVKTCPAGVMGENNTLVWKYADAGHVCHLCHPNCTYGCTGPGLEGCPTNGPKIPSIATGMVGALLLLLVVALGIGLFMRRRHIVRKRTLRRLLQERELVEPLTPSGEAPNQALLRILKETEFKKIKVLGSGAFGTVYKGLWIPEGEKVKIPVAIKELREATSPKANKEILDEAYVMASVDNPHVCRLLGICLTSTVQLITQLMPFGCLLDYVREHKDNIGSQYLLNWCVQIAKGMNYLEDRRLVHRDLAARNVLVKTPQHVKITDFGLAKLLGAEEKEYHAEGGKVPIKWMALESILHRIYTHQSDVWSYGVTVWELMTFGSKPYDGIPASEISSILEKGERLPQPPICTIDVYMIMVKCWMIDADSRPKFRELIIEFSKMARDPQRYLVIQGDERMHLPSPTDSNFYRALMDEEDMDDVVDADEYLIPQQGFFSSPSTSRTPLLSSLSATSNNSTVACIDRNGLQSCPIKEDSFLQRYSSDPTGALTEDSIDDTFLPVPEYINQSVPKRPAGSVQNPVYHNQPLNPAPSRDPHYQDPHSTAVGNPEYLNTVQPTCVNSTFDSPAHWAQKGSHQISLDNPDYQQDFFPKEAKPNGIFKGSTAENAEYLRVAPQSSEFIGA

[8] = biological target: Follistatin-related protein 3 (Homo sapiens) (UniProt O95633); experiment: FSTL3 binders on small-molecule microarrays, primary screen, biochemical, small-molecule microarray, 635 nm fluorescence (AID 1105); conditions: FSTL3 binding, higher = more signal;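 also: score merges emission near 667 nm and signal to noise per printed spot across three slides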
Sequence of Follistatin-related protein 3 (Homo sapiens) (O95633 whole entry, looked up): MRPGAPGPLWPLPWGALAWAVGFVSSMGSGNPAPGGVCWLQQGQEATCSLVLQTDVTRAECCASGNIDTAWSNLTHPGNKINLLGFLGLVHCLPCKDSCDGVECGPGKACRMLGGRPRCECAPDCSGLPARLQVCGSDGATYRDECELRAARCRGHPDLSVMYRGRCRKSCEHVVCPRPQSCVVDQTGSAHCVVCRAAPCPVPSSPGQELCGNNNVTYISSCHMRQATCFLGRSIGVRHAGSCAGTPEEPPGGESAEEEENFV

[9] = biological target: Dickkopf-related protein 1 (Homo sapiens) (UniProt O94907); experiment: DKK1 binders on small-molecule microarrays, primary screen, biochemical, small-molecule microarray, 635 nm fluorescence scan (AID 1106); conditions: DKK1 binding, higher = more signal;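 also: score merges emission near 667 nm with signal to noise over three replicate slides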
Sequence of Dickkopf-related protein 1 (Homo sapiens) (O94907 whole entry, looked up): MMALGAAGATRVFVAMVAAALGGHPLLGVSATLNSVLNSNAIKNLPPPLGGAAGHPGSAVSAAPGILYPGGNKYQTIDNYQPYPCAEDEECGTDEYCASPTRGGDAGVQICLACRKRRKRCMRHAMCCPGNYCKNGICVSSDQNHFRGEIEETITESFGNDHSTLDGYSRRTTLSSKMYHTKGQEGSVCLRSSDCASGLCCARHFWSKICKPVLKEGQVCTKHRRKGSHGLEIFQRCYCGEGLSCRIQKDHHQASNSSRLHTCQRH

[10] = test system: Inhibin beta A chain (activin A); experiment: INHBA (activin A) binders on microarrays, primary screen, biochemical, small-molecule microarray, 635 nm fluorescence scan (AID 1107); conditions: small-molecule microarray binding, higher = more signal;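 also: mouse activin A protein probed at 4.33 µg/mL on printed slides; score merges bound-protein fluorescence near 667 nm with spot signal-to-noise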
[11] = test system: Human papillomavirus type 1a protein E7 (residues 44-93); experiment: HPV1a E7 fragment binders on microarrays, primary screen, biochemical, small-molecule microarray, residues 44-93, 635 nm fluorescence (AID 1108); conditions: small-molecule microarray binding, fluorescence 635 nm; higher = more signal;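 also: E7 fragment applied at 1 µg/mL in TBST for 1 h at 4 C; score combines spot fluorescence with its signal to noise ratio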
[12] = modulators of HCV replicon luciferase signal, primary screen, HCV replication inhibitor project, Huh7 cells, luciferase reporter (AID 1109); conditions: 48 h, higher = more signal;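 also: huh7 hepatoma cells harbouring a luciferase neomycin HCV replicon reporter; luciferase luminescence as measure of HCV replicon replication; test concentration not given here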
[13] = biological target: Left-right determination factor 2 (Homo sapiens) (UniProt O00292); experiment: LEFTY2 binders on small-molecule microarrays, primary screen, biochemical, small-molecule microarray, 635 nm fluorescence scan (AID 1110); conditions: LEFTY2 binding, higher = more signal
Sequence of Left-right determination factor 2 (Homo sapiens) (O00292 whole entry, looked up): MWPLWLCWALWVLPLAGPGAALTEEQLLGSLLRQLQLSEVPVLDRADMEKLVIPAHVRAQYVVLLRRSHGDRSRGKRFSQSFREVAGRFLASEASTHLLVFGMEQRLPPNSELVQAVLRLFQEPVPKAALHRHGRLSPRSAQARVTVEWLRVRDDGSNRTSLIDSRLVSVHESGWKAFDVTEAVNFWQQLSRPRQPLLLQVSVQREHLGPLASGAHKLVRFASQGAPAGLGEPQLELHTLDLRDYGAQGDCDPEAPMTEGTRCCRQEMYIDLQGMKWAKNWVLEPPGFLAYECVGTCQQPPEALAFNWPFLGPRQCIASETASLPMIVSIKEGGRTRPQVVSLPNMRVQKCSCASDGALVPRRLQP

[14] = biological target: Calmodulin-1 (Homo sapiens) (UniProt P0DP23); experiment: CALM1 binders on microarrays, EGTA buffer, profiling panel, biochemical, small-molecule microarray, Cy5-labelled CALM1 (AID 1111); conditions: Cy5-CALM1 binding fluorescence, higher = more signal;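 also: labelled calmodulin applied in Tris saline Tween buffer holding calcium plus EGTA and DTT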
[15] = biological target: Calmodulin-1 (Homo sapiens) (UniProt P0DP23); experiment: calcium-bound CALM1 binders on microarrays, profiling panel, artefact control for SMM control-protein annotation, biochemical, small-molecule microarray, Cy5-labelled CALM1, plus calcium (AID 1112); conditions: Cy5-CALM1 binding fluorescence, higher = more signal;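 also: score merges spot fluorescence with signal to noise from triplicate slides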
[16] = small-molecule microarray binders of probe aWnt5a, primary screen, biochemical, biotinylated probe, 635/667 nm fluorescence (AID 1113); conditions: higher = more signal;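 also: score merges 667 nm fluorescence intensity with signal-to-noise per printed feature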
[17] = small-molecule microarray binders of probe aShh, primary screen, biochemical, biotinylated probe, 635/667 nm fluorescence (AID 1114); conditions: higher = more signal;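 also: probe is biotin-labelled aShh protein from a stem cell growth factor screen; measures binding of labelled protein to compounds printed on the slide; score merges feature fluorescence at 667 nm with signal-to-noise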
[18] = small-molecule microarray binders of probe aNog, primary screen, biochemical, biotinylated probe, 635/667 nm fluorescence (AID 1115); conditions: higher = more signal;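 also: probe is biotinylated aNog protein used at 0.15 µg/mL for 1 h at 4 C; z-score combines 667 nm fluorescence of each spot with its signal to noise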
[19] = biological target: Torsin-1A-interacting protein 1 (Homo sapiens) (UniProt Q5JTV8); experiment: LAP1 binders from COS7 cell lysate, primary screen, small-molecule microarray, 635/667 nm fluorescence (AID 1116); conditions: COS7-hLAP1 lysate binding, 635 nm fluorescence, higher = more signal
Sequence of Torsin-1A-interacting protein 1 (Homo sapiens) (Q5JTV8 whole entry, looked up): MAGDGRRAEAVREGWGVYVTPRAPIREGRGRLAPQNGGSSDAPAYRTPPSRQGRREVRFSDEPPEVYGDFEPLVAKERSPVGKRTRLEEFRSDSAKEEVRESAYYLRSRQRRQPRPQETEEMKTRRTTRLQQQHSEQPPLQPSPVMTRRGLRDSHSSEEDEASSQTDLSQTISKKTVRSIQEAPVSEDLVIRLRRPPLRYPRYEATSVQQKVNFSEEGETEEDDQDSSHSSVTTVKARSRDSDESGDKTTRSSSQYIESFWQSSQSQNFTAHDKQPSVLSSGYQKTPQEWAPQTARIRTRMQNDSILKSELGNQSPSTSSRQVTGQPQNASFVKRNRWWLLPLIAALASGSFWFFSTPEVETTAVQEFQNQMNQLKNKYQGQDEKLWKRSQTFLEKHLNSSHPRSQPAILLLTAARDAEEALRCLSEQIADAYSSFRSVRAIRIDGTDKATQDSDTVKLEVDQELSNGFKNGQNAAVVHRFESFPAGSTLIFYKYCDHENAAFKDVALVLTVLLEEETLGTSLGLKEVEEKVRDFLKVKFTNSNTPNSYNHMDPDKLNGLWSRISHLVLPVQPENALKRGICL

[20] = biological target: Alpha-bungarotoxin (Bungarus multicinctus) (UniProt P60615); experiment: alpha-bungarotoxin binders on microarray, profiling panel, artefact control for SMM control protein annotation, biochemical, small-molecule microarray, Alexa647 label, 635/667 nm fluorescence (AID 1117); conditions: alpha-BTX-A647 binding fluorescence, higher = more signal
Sequence of Alpha-bungarotoxin (Bungarus multicinctus) (P60615 whole entry, looked up): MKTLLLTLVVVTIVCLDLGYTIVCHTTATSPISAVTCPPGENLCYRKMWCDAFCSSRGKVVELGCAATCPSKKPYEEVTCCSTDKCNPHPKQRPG

Structure (SMILES)	composite z-score [1]	composite z-score [2]	composite z-score [3]	z-score [4]	composite z-score [5]	composite z-score [6]	composite z-score [7]	composite z-score [8]	composite z-score [9]	composite z-score [10]	composite z-score [11]	z-score [12]	composite z-score [13]	composite z-score [14]	composite z-score [15]	composite z-score [16]	composite z-score [17]	composite z-score [18]	composite z-score [19]	composite z-score [20]
O=C1O[C@@H](c2ccccc2)[C@@H](c2ccccc2)N2[C@@H](c3ccc(OCCO)cc3)[C@]3(C(=O)Nc4ccc(C#CCCO)cc43)[C@@H](C(=O)Nc3nc4ccccc4s3)[C@H]12	1.08	0.49	0.683	-0.288 (inactive)	0.975	1.29	0.367	1.08	0.0321	0.655	1.36	-1.36	0.364	0.84	0.338	0.0219	0.0639	-0.353	0.82	0.626
CN(C)CCCC[C@@H]1NC(=O)[C@H]2C[C@@H](C(=O)NCc3ccc(F)cc3)[C@@H](c3ccc(O)cc3)N2C1=O	0.298	0.0179	-0.4	0.163 (inactive)	1.2	0.902	0.0583	0.571	0.776	0.853	-0.247	0.206	1.15	-1.08	0.354	-0.0748	0.365	-0.273	1.03	2.5
CCOC(=O)C1=C(C(=O)OCC)N(S(=O)(=O)CC[Si](C)(C)C)[C@H](c2ccccc2)CC1	0.461	0.879	0.845	0.37 (inactive)	0.8	1	0.313	0.971	-0.111	0.955	1.3	-2.8	-0.171	0.435	0.161	0.0307	-0.164	0.118	0.356	1.23
CCOC(=O)C1=CC[C@@H](c2ccccc2)N(S(=O)(=O)c2ccc(C)cc2)[C@H]1C#N	1.54	0.507	0.56	0.705 (inactive)	0.417	0.73	-0.106	-0.111	-0.377	-0.0426	0.894	-1.76	0.116	0.906	0.658	0.0044	-0.16	-0.59	1.03	-0.06
CN(C)CCCNC(=O)[C@@]1(Cc2ccccc2I)c2ccccc2C(=O)N(Cc2ccccc2)[C@H]1c1ccc(CO)cc1	1.54	1.04	-0.726	0.652 (inactive)	1.37	1.33	0.17	0.617	0.707	0.0573	1.41	-3.36	0.189	-0.489	-0.636	0.22	-0.32	0.84	1.21	0.542
